Screening data: PubChem BioAssay, National Center for Advancing Translational Sciences (NCATS)
AmpC no deterg – AmpC beta-lactamase inhibition without detergent; P00811; AmpC nitrocefin hydrolysis, absorbance 480 nm, 0.0001% Triton; Potency, µM (series often up to 57.1 µM), for the others: top-dose activity change, negative = inhibition, actives largely listed as inhibitors; 0.52% of 330,000 active; AID 485341;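 note: potency is the fitted concentration of half-maximal effect; plate controls were no compound for no effect and no enzyme for full effect; nearly all actives have a fitted effect of over 20% in size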
Target sequence (P00811 whole entry, looked up): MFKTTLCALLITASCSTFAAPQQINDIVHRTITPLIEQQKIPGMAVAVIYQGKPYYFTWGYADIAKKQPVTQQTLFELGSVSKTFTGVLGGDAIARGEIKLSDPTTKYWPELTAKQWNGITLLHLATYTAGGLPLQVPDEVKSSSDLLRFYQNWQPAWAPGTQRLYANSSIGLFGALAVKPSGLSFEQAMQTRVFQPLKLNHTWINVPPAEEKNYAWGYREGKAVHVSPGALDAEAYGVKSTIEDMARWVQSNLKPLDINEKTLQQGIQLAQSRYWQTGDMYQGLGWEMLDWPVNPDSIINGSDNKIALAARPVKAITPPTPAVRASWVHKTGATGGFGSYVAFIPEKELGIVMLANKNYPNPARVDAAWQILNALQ
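AmpC (5.3 nM in the dispensed reagent) in 20 mM phosphate pH 7.0 with 0.01% (detergent screen) or 0.0001% Triton X-100 was preincubated with compounds for 15 min at room temperature. Nitrocefin was then added from an 800 uM solution, and hydrolysis was followed at 480 nm.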
FMDV inh – blocks foot and mouth disease virus; FMDV antiviral cell-based qHTS; 1.2% of 410,000 active; AID 1159524; Potency, µM (series often up to 57.9 µM), inactives show at the top dose activity change, negative = inhibition, usual class: inhibitors; calls by dose curve; tested in HEK293T cells; note: read-out not given here; potency is the fitted concentration of half-maximal effect; nearly all actives have a fitted effect of over 45% in size
AmpC detergent – inhibitors of E. coli AmpC beta-lactamase with detergent | 0.041% of 370,000 active | AmpC hydrolysis of nitrocefin, absorbance 480 nm, 0.01% Triton | P00811 | Potency, µM (top dose mostly 114 µM), for the others: at the highest dose activity change, negative = inhibition, most hits filed as inhibitors;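 note: potency is the fitted concentration of half-maximal effect; 0% = no-compound wells and -100% = no-enzyme wells; nearly all actives have a fitted effect of over 25% in size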
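AmpC (5.3 nM in the dispensed reagent) in 20 mM phosphate pH 7.0 with 0.01% (detergent screen) or 0.0001% Triton X-100 was preincubated with compounds for 15 min at room temperature. Nitrocefin was then added from an 800 uM solution, and hydrolysis was followed at 480 nm.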
HCMV antiviral – inhibitors of human cytomegalovirus. activity change, negative = inhibition, % at 57.5 µM. HFF cells, HCMV-luciferase reporter, 72 h; hits give low values. 4.5% of 410,000 active; in the data active = activity change below about -60%; inconclusive = no clear call, values can overlap the other calls; inactive = above about -39%
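After 16 h attachment at 37C, HFF cells received test compound and HCMV-luciferase (1 PFU/cell); reporter luminescence read 72 h later, data normalized against buffer-only and known inhibitor Salinomycin.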
HCV inh – HCV inhibition; 3.4% of 340,000 active; AID 651820; Potency, µM (top dose mostly 41.8 µM), for the others: top-dose activity change, negative = inhibition, usual class: inhibitors; Huh7.5.1 HCVcc-Cre infection, luciferase reporter, 44 h; note: potency is the fitted concentration of half-maximal effect
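A cell-based infection assay in which seeded cells (1,000 per well) receive test compound after 4 h, are inoculated with HCVcc-Cre at approximately 0.5 moi, and are incubated 44 h before luminescence detection.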
Active calls of the source: *; ? = inconclusive; / = not tested or not shown; [ ] = remark or other dose. Only some compounds are listed: those with a hit (about 7.3% of all), similar ones and a draw of the others. Unless noted, calls come from the whole dose curve; as a rule, active = well fitted curve in the direction sought with a large enough effect; inconclusive = small, poorly fitted or top-dose-only effect, or another doubt; inactive = no such curve, though single readings can be large; an effect the other way counts as inactive or inconclusive. Unless noted, % is set by controls: 0 for no effect and ±100 for the full control effect.

SMILES	AmpC no deterg	FMDV inh	AmpC detergent	HCMV antiviral	HCV inh
N#CCSc1nc2c(cc1C#N)CCCCCC2	-38%	-17%	-14%	-68*	?
O=C1CC(c2ccccc2)CC2=C1C=Nc1ccccc1N2 (stereo unspecified)	-3%[2.29 µM]	?	?	-77*	-27%
O=C(Nc1ccc(Br)cc1F)c1ccc2nc(CCc3ccccc3)oc2c1	/	11%	-4%	59	/
Cn1c(/C(C#N)=C/c2ccncc2)nc2ccccc21	-13%	16µM*	-6%	12	-2%
COc1ccccc1NS(=O)(=O)c1ccc2oc(SCc3ccc(C#N)cc3)nc2c1	-13%	?	-8%	-84*	11µM*
COc1ccccc1CNc1nc(-c2ccco2)nn1C(=O)c1cc(OC)c(OC)c(OC)c1	/	11%	23%	15	/
COc1ccc(S(=O)(=O)N(C)C)cc1NCC(=O)Nc1cccc2ccccc12	/	-5%	/	2	0%
COc1ccc(S(=O)(=O)N2Cc3ccccc3CC2C(=O)Nc2ccc(O)cc2)cc1OC (stereo unspecified)	0.71µM*	-13%	?	25	-15%
Cn1cccc1/C=N\NC(=O)c1cncc(Br)c1	-20%	22%	-2%	?	18%
O=C(N=Nc1c(O)[nH]c2ccccc12)c1cc(NS(=O)(=O)c2cccs2)cc(NS(=O)(=O)c2cccs2)c1	16µM*	-8%	3%	-21	-21%
CCN(C(=O)COC(=O)[C@H](C)N=C1NS(=O)(=O)c2ccccc21)C1CCS(=O)(=O)C1 (stereo partly specified)	-5%	-4%	-14%	21	-20%
COc1ccc(OC)c(-c2cc(C3CCN(c4ncccc4[N+](=O)[O-])CC3)[nH]n2)c1	99%	?	2%	-29	11µM*
O=C(Nc1ccc(O)cc1)c1cc2ccccc2c(=O)s1	-25%	74%	0%	-71*	?
COc1ccc(NC(=O)COc2ccc(C)c(C)c2)cc1S(=O)(=O)N1CCCCC1	16%	?	0%	5	?
Cc1cc(C(=O)COC(=O)c2ccc(F)cc2F)c(C)n1C1CC1	-20%	-29%	-16%	?	3%
Cc1cc(C)cc(NC(=O)Cc2c(C(=O)O)c(C)cn2C)c1	/	-7%	6%	4	/
CC(C)C[C@H]1COc2ccc(Cl)cc2S(=O)(=O)N1C[C@H](NC(=O)OC(C)(C)C)C(C)C	/	/	/	-32	/
COc1cc(C=CC(=O)N2CCN(CC(=O)N3CCCC3)CC2)cc(OC)c1OC	/	-1%	/	-7	/
CCC(C)Sc1ccc([C@@H]2[C@@H]3C(=O)N(CC)C(=O)[C@@H]3[C@]3(C(=O)OC)CCCCN23)cc1OC (stereo partly specified)	259%	-24%	/	14	11µM*
CCC(=O)Nc1cc(ON=C(C)C)cc([N+](=O)[O-])c1	-14%	-24%	?	6	?
CS(=O)(=O)N(CC(=O)NCC1CCCO1)c1ccc(F)c(Cl)c1 (stereo unspecified)	-11%	-14%	-11%	-60*	3%
CCN1CCCC1CNC(=O)c1cnn(-c2nccc(-c3cccs3)n2)c1C1CC1 (stereo unspecified)	/	-9%	/	/	/
CN(C)S(=O)(=O)c1ccc(C(=O)Nc2ccccc2[N+](=O)[O-])cc1	-10%	-24%	-7%	-65*	2%
CCc1nn(CC(=O)N2CCN(Cc3ccc4c(c3)OCO4)CC2)c(=O)c2cc3occc3n12	67%	?	-3%	-61*	?
Cc1ccc(NC(=O)CN(C)CC(=O)Nc2cccc(F)c2)cc1S(=O)(=O)N1CCCCCC1	20%	25µM*	2%	-66*	?
SMILES	AmpC no deterg	FMDV inh	AmpC detergent	HCMV antiviral	HCV inh
COc1cc2c(ccc3cc(OC)c(OC)c(O)c32)cc1O	-53%	-1%	-2%	-105*	?
O=c1[nH]cnc2c1sc1nc3c(c(-c4ccc(Cl)cc4)c12)CCC3	-15%	?	-1%	?	6%
O=C1NC(=O)N(CCc2ccc(F)cc2)C(=O)/C1=C/c1ccco1	18µM*	-14%	?	18	25%
Cc1ccc(OCC(=O)OCc2nc3scc(-c4ccccc4)c3c(=O)[nH]2)cc1C	-25%	-13%	-10%	-29	-11%
O=c1c2cn[nH]c2nc(SCc2ccc3c(c2)OCCO3)n1-c1ccccc1	1%	25µM*	-2%	-37	?
COc1ccc(-c2ccc([C@H]3[C@@H]4C=CCC[C@@]4(C)C(=O)N3Cc3ccccc3)c(F)c2)cc1OC	56%	?	-5%	271	?
CC(C)N(Cc1nccn1C)C(=O)c1cc(COc2ccc(F)cc2Cl)on1	110%	-11%	7%	-97*	-54%
COc1ccc(-c2noc(CCC(=O)NCCCN3CCN(c4ccc(F)cc4)CC3)n2)cc1	151%	?	4%	-64*	22µM*
CCOc1cc(S(=O)(=O)n2c(C)nc3ccccc32)ccc1F	-4%	-22%	-14%	19	-19%
O=C(N/N=C/c1c(O)ccc2ccccc12)Nc1ccccc1	/	32%	/	-35	?
COc1ccc2nc(NC(=O)C3CCN(C(=O)c4ccco4)CC3)sc2c1	38%	11%	1%	2	-3%
COc1cc2nc(SCC(=O)Nc3ccccc3C)n3nc(CCn4c(C)nc5ccccc54)nc3c2cc1OC	/	-14%	2%	2	/
COc1ccc(Cc2c(C)nn(-c3nc(C)c(C(=O)Nc4cccc(C(C)=O)c4)s3)c2C)cc1	/	?	22%	-28	/
C=CCOn1c(C)c(C(C)=O)c2c3nonc3ccc21	-20%	-29%	0%	-81*	?
CN(C)c1ccc(C(=O)/C=C/c2cccnc2)cc1	-23%	-16%	-13%	-67*	-3%
COc1cc(OC)c(OC)cc1CN1CCCC(C(=O)c2ccccc2SC)C1 (stereo unspecified)	33%	-1%	-5%	-11	-1%
Cc1ccc(C)c(CN2C(=O)c3ccccc3S(=O)c3ccc(C(=O)N4CCC(C)CC4)cc32)c1 (stereo unspecified)	/	0%	23%	?	/
COC(=O)[C@@H]1[C@@H](C#N)C2(c3ccccc3-c3ccccc32)N(c2ccc(Cl)cc2)N1C#N	-26%	25µM*	-14%	-27	?
CS(=O)(=O)Nc1cccc(C2=NN(S(C)(=O)=O)C(c3ccc4c(c3)OCO4)C2)c1 (stereo unspecified)	40µM*	23%	-4%	80	-12%
O=C1/C(=C\c2ccccc2)CCC/C1=C/c1ccccc1	/	16%	/	-40	-8%
COc1ccccc1-c1noc(-c2ccc(NCC3CCCO3)c([N+](=O)[O-])c2)n1 (stereo unspecified)	/	4%	-11%	34	/
Cc1ccccc1C(=O)N1CCc2c(cnc(C)c2CNC(=O)CN2CCCCC2)C1	/	-20%	/	/	/
CC(Oc1ccc2c(c1)c1ccnc3c4ccccc4c(=O)n2c13)C(=O)NCCN1CCOCC1 (stereo unspecified)	32%	-25%	?	-90*	11µM*
Cn1c(=N)n(CC(=O)c2ccc(F)cc2)c2ccccc21	-25%	-24%	-6%	?	?
COc1ccc(-c2c[n+](CC(=O)c3ccccc3)c3n2CCCCC3)cc1	43%	-26%	4%	?	?
